Cruzain noTriton – blocks cruzain activity in detergent-free assay; P25779; purified cruzain, Z-FR-AMC fluorescence, no detergent; Potency, µM, for inactives: max response, negative = inhibition, actives largely listed as inhibitors; actives 2.3% (n = 200,000); AID 1476;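 also: plate controls were enzyme without inhibitor for no effect and buffer without enzyme for full effect; nearly all actives have a fitted effect of over 40% in size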
Target sequence (P25779 123-467 limits assumed): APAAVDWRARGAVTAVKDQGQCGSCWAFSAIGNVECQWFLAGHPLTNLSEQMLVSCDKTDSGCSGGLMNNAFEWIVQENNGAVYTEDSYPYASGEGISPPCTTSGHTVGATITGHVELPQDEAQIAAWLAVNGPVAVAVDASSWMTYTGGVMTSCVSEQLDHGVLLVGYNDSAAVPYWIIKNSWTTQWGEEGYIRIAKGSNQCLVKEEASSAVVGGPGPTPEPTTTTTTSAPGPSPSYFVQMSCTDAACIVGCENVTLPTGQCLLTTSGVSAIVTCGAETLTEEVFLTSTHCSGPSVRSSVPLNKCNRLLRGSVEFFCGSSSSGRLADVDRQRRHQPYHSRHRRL
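Purified cruzain at 1.5 nM, pre-incubated 15 min with compound at room temperature in 100 mM sodium acetate pH 5.5, 5 mM DTT, 0.00005% Triton X-100. Reaction started with 2 uM Z-FR-AMC; AMC fluorescence increase over 60 s gives rate.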
Cruzain inh Det – blocks cruzain activity in presence of Triton detergent | purified cruzain, Z-FR-AMC fluorescence, 0.01% Triton | Potency, µM, without a hit: max response, negative = inhibition, most hits filed as inhibitors | actives 0.43% (n = 200,000);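 also: plate controls were neutral wells for no effect and buffer without enzyme for full effect; nearly all actives have a fitted effect of over 40% in size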
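Detergent-containing run (0.01% Triton X-100) in acetate buffer pH 5.5 with 5 mM DTT: enzyme at 1.5 nM final, 15 min compound preincubation at room temperature, then 2 uM Z-FR-AMC substrate. Activity taken as 60 s fluorescence increase at 360/450 nm.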
* = called active by the depositor; u = inconclusive. Hits are enriched below; roughly 2.6% of the tested compounds scored in any of these assays. Calls follow the shape of the dose curve; as a rule, active = well fitted curve in the direction sought with a large enough effect; inconclusive = small, poorly fitted or top-dose-only effect, or another doubt; inactive = no such curve, though single readings can be large; an effect the other way counts as inactive or inconclusive. Potency is read from the fitted curve at half-maximal effect.

SMILES | Cruzain noTriton | Cruzain inh Det
C/C(N)=C(/C#N)C(=O)COC(=O)CCSc1ccccc1 | -17.2% | -12.2%
N#CC1=C(N)Oc2n[nH]c(-c3cccs3)c2C1c1ccoc1 (stereo not given) | -6.9% | -3.8%
Cc1ccc2nc(NC(=O)C3CCN(S(=O)(=O)c4cc([N+](=O)[O-])ccc4Cl)CC3)sc2c1 | 31.6µM* | -3.0%
CCc1cccc(NS(=O)(=O)c2ccc3c(c2)n(C)c(=O)c(=O)n3C)c1 | -14.1% | -4.7%
CCN(c1ccccc1)c1nnc(NC(=O)Nc2ccccc2F)s1 | -10.6% | -3.4%
COc1cccc(Cn2nnc3c(=O)[nH]c(C4CCCN(C(=O)c5ccccc5Cl)C4)nc32)c1 (stereo not given) | u | -3.5%
COc1cccc(/C=N/NC(=O)c2ccc(OCc3cccc(Br)c3)cc2)c1 | u | 0.3%
CSCCC(NC=O)C(=O)NC(CC(C)C)C(=O)NC(Cc1ccccc1)C(=O)O (stereo not given) | 4.9% | 5.0%
COC(=O)c1c(NC(=O)CS(=O)(=O)c2ccc(C)cc2)sc2c1CCCCC2 | 2.51µM* | -8.3%
CCc1ccc(C(=O)c2cn(CC(=O)Nc3ccc4c(c3)OCO4)c3ccc(Cl)cc3c2=O)cc1 | -5.6% | 0.3%
Cc1cc(=O)oc2cc(OCC(=O)NCCc3nc4ccccc4[nH]3)ccc12 | 2.51µM* | 12.6µM*
O=C(CN1CCc2ccccc21)Nc1ccc2c(c1)OCO2 | 12.6µM* | -1.8%
CC(C)c1ccc(C(=O)Nc2ccc(N3CCOCC3)cc2)cc1 | -4.2% | -1.5%
CC(C)(C)C(=O)Nc1cc(S(=O)(=O)Nc2ccc(Cl)cc2)ccc1Cl | -1.6% | -9.6%
O=C(NNc1nc(-c2ccccc2)c2cc(Br)ccc2n1)c1ccc(S(=O)(=O)N2CCCCC2)cc1 | 25.1µM* | -5.0%
COc1ccc(C(=O)COC(=O)c2cc(-c3ccccc3)nc3c(C)cccc23)cc1 | 2.5% | -0.3%
CCOc1ccc(CNC(=O)c2ccc3c(c2)c(C)c(C)n3Cc2ccc(Cl)cc2)cc1 | 10µM* | 2.4%
CCOC(=O)Cc1cc(=O)n2[nH]c(C)c(-c3ccc(Cl)cc3)c2n1 | 3.6% | 3.3%
Cc1ccc(NC(=O)c2ccc(OC(=O)COc3ccc(Cl)cc3C)cc2)cc1 | 12.6µM* | 7.0%
CCOC(=O)Nc1cc(OC)c(OC)cc1Cc1nccc2cc(OC)c(OC)cc12 | -10.9% | -1.0%
Cc1ccc(S(=O)(=O)Oc2ccccc2N2C(=O)C3CC=CCC3C2=O)cc1 (stereo not given) | -2.6% | 5.6%
CCOC(=O)C1=C(N)n2c(s/c(=C\c3ccco3)c2=O)=C(C(=O)OCC)C1c1ccco1 (stereo not given) | 7.94µM* | -5.5%
CC1(C)C2([N+](=O)[O-])CN3CC1([N+](=O)[O-])CN(C2)C31CCCC1 | -3.8% | 6.0%
Cc1cc(=O)oc2cc(OCC(=O)NCc3ccccn3)ccc12 | 2.4% | -6.9%
COC(=O)c1ccc(C23CC4(C2)[C@H](CN(Cc2ccc(-c5ccccc5)cc2)[C@@H]4c2ccccc2)C3c2ccc(C(F)(F)F)cc2)cc1 (stereo not given in full) | u | 1.0%
SMILES | Cruzain noTriton | Cruzain inh Det
Fc1ccc(CN(C2=NCCN2)c2c(Cl)cccc2Cl)cc1 | -5.3% | -1.0%
Cc1cc(C)c2c(c1)/C(=N/NC(=S)Nc1ccc(F)cc1)CCC2 | 15.8µM* | -8.5%
Cc1ccc(-n2c(SCC(=O)N/N=C/c3c(C)nn(-c4ccccc4)c3C)nc3ccccc3c2=O)cc1 | -5.7% | -2.8%
Cc1cccc(Oc2coc3cc(OC(=O)c4cc5ccccc5oc4=O)ccc3c2=O)c1 | 5.01µM* | 4.0%
CN1Cc2c(N3CCOCC3)nc(SCc3ccccc3)c(C#N)c2CC1(C)C | -5.7% | -5.1%
O=C1C(C=NCc2ccncc2)=C(O)c2ccccc21 | 1.5% | -2.7%
Cc1sc2ncnc(-n3cnc4ccccc43)c2c1C | -7.0% | 3.7%
Oc1ccccc1C1=Nc2nc3ccccc3n2C(c2ccccc2)C1 (stereo not given) | 25.1µM* | -4.7%
Cc1ccc(CSC2=Nc3sccc3C3=NC(=O)CN23)cc1 | 20µM* | -8.0%
CCCCNC(=O)c1cc2c(=O)n3cccc(C)c3nc2n(Cc2ccccc2)c1=N | u | 28.2µM*
Cc1ccc(CNc2nc(N)c([N+](=O)[O-])c(NCc3ccccc3)n2)cc1 | u | -1.6%
Nc1c(C(=O)NCC2CCCO2)sc2nc3c(c(-c4ccco4)c12)CC/C3=C\c1ccco1 (stereo not given) | -4.4% | 28.2µM*
CCCCC(=O)Nc1ccc(NC(=O)c2ccc([N+](=O)[O-])cc2)cc1OC | -2.7% | -1.3%
O=C(CSc1ccccc1)Nc1nnc(COc2ccc(Cl)cc2)s1 | 0.7% | -15.7%
O=C1CC(SCc2nc3ccccc3[nH]2)C(=O)N1c1ccc(F)cc1 (stereo not given) | u | -7.2%
Cc1nc(-c2cccc(NS(=O)(=O)c3ccc4ccccc4c3)c2)cs1 | 25.1µM* | -1.4%
CC(C)C[C@@H](CC(=O)N[C@@H](CCC(=O)O)CC(=O)O)NC(=O)[C@@H]1CCCC[C@H]1NC(=O)C[C@H](CCCN)NC(=O)C[C@H](Cc1ccccc1)NC(=O)[C@@H]1CNCC[C@H]1N | -3.8% | 6.1%
CC(C)(C)c1ccc(C(=O)Nc2nonc2-c2nc3ccccc3[nH]2)cc1 | 3.16µM* | 0.3%
CCOC(=O)c1c(NC(=O)CN2C(=O)NC3(CCC(CC)CC3)C2=O)sc(C)c1-c1ccc(C)cc1 (stereo not given) | 20µM* | -2.1%
Fc1ccccc1/C=N/NC(=S)Nc1ccc(Cl)cc1Cl | 10µM* | 1.2%
NC(=O)c1ccc(NC(=O)COC(=O)c2c3c(nc4ccccc24)/C(=C\c2cccs2)CCC3)cc1 | u | -2.2%
O=C(CNC(=O)c1ccco1)OC(C(=O)c1ccccc1)c1ccccc1 (stereo not given) | 7.94µM* | 6.31µM*
Oc1ccc2ccccc2c1C1Nc2cccc3cccc(c23)N1 | u | -7.4%
COc1cc(OC)c2c(-c3cccc(-c4ccc(OC)c(F)c4)c3)cc(=O)oc2c1 | 31.6µM* | 0.0%
CCC(=O)N(CCC(Cc1ccccc1)c1ccc2c(c1)OCO2)Cc1ccccc1F (stereo not given) | 5.2% | -1.5%
SMILES | Cruzain noTriton | Cruzain inh Det
CC(=O)NCCc1nc2ccccc2[nH]1 | -7.1% | -2.2%
CCC(=O)Nc1ccc2c(c1)C(=O)c1ccccc1C2=O | 7.1% | -7.0%
O=C(NN=C1CCCC1)C(=O)Nc1cccc(C(F)(F)F)c1 | 1.3% | 1.8%
Cc1cccc(C(=O)Nc2nnc(S(=O)(=O)N3CCCc4ccccc43)s2)c1 | -4.0% | -1.7%
COc1cc(OC)nc(Oc2ccccc2C(=O)Oc2ccc(F)cc2Cl)n1 | 5.5% | -4.8%
O=C(Nc1cccc(O)c1)c1cc(S(=O)(=O)N2CCCC2)ccc1Cl | 3.8% | 0.4%
O=C(Nc1ccncc1)c1cn(-c2ccccc2)nc1-c1cccs1 | -7.5% | -4.2%
CCC(C)NC(=O)COC(=O)c1ccccc1OCC(=O)Nc1ccc(Br)cc1 (stereo not given) | 14.9% | 2.8%
Cc1cc(C)cc(OCC(=O)NCCc2nc3ccccc3[nH]2)c1 | 16.9% | 15.8µM*
Cc1ccc(C(=O)NCc2nnnn2-c2ccc(C)c(C)c2)cc1 | -7.9% | 1.1%
CCOc1ccc(N2C(=O)CC(Sc3nc(-c4cccs4)cc(C(F)(F)F)c3C#N)C2=O)cc1 (stereo not given) | 12.6µM* | -19.5%
FC(F)(F)c1ccc(-c2noc(-c3ccccc3Br)n2)cc1 | 0.8% | -0.2%
CCn1c(C)c(C)c2cc(C(=O)NCc3ccc(OC(C)C)cc3)ccc21 | -3.5% | -6.5%
O=C(Cc1ccc(Cl)cc1)Nc1ccc2oc(-c3ccccc3F)nc2c1 | 7.94µM* | -0.8%
CCc1ccc(CNC(=O)c2cnc3sc(N4CCCCCC4)nn3c2=O)cc1 | -5.1% | -0.5%
O=S(=O)(NCc1ccccc1)c1ccc2[nH]c3c(c2c1)CCCCC3 | u | -14.5%
Cc1cc(C)n(CC(O)Cn2c3ccccc3c3ccccc32)c(=O)n1 (stereo not given) | u | 0.7%

From PubChem
